Here are results for 1 compound from PubChem BioAssay AID743380 (National Center for Advancing Translational Sciences (NCATS), 2014).

Activity calls are given as the source filed them. Calls follow the shape of the full dose curve.

Chain of Phosphatidylinositol 4-phosphate 5-kinase type-1 alpha (Homo sapiens) (Q99755 whole entry, looked up, canonical isoform): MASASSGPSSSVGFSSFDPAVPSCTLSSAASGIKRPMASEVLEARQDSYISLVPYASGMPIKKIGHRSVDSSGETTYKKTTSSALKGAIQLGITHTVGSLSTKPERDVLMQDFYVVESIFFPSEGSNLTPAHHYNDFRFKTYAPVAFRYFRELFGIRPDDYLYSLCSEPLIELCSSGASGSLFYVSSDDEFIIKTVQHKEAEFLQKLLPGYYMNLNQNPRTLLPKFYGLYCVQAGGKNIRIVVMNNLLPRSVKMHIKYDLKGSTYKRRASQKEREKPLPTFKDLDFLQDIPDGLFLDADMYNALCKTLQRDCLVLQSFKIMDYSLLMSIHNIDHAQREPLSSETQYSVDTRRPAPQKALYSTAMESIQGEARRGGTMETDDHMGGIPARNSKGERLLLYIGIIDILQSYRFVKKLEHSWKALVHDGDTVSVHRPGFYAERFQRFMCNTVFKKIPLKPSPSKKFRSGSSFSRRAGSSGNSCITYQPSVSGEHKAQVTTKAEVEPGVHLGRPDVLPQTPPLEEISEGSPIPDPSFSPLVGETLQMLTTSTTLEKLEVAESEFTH

This test addresses Phosphatidylinositol 4-phosphate 5-kinase type-1 alpha (Homo sapiens) (UniProt Q99755). The test can be described thus: qHTS for Inhibitors of PI5P4K: PI4P5K-alpha 32P-ATP TLC Secondary Assay for Probe SAR. To be noted: recombinant PI4P5K-alpha, 32P-ATP TLC phosphorimager. The source says: In addition to finding PI5P, we discovered the type II phosphatidylinositol 5-phosphate 4-kinase (PI5P4K) family (alpha, beta, gamma isoforms) that catalyze the conversion of PI5P to PI(4,5)P2. Alternatively, PI(4,5)P2 can also be synthesized through phosphatidylinositol-4-phosphate (PI4P) by the type I phosphatidylinositol 4-phosphate 5-kinases (PI4P5K). These PI5P4K enzymes therefore represent one way by which cells can regulate endogenous PI5P levels and play important roles in insulin signaling and in stress responses. […] A qHTS PI5P4K-alpha ADP-Glo assay was developed to identify specific modulators of human PI5P4K, phosphatidylinositol-5-phosphate 4-kinase (Type II PIPK). To confirm that the active compounds and their analogs were true and selective inhibitors, a secondary Thin-layer Chromatography (TLC) assays against recombinant PI5P4K-alpha, PI4P5K-alpha or PI5P4K-beta that utilize a radioactively labeled ATP were developed. The data herein is the result of the PI4P5K-alpha TLC assay. […]
The kinase reaction was carried out in a total of 50 microL of kinase buffer (50 mM HEPES pH 7.4 and 10 mM MgCl2) containing 20 microM of the lipids that were suspended by sonication. […] The radiolabeled product, PI(4,5)P2, was quantified with a phosphorimager (Molecular Dynamics, STORM840, GE Healthcare, Waukesha, WI, USA).
Take `O=C1Nc2ccc(C(=O)c3ccco3)cc2/C1=C/c1cc(Cl)c(O)c(Cl)c1`: the Potency is 0.498 µM (active).
